# DAX1 inh-1: DAX1 (NR0B1) inhibition, primary screen. actives 1.1% (n = 370,000). inhibition, % at 6.8 µM. HEK293T StAR-luciferase reporter, SF-1/DAX-1 repression relief;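 active = inhibition above the mean over all tested compounds plus 3 SD, cut at about 3.6% in these data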;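 also: 0% = DAX-1 cells with DMSO and 100% = cells lacking DAX-1 with DMSO; higher inhibition means more luminescence from relief of DAX-1 repression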
# hcDAF-12 act: activators of H. contortus DAF-12 nuclear receptor; HEK293 hcDAF-12 lit1-tk-luc reporter, luminescence; 0% DMSO, 100% Δ7-dafachronic acid; activation, % at 6.8 µM; actives 1.4% (n = 370,000);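 active = activation above the mean of all tested compounds plus 3 SD, cut at about 5.5% in these data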;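 also: 100% = response to 3 µM Δ7-dafachronic acid high control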
# ssDAF12 agonist: S. stercoralis DAF-12 activation, primary screen | AID 652126 | actives 1% (n = 370,000) | HEK293 ssDAF-12/GRIP1 lit1-tk-luc reporter, luminescence; % of 3 µM dafachronic acid response | activation, % at 6.8 µM;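 active = activation above the mean over all tested compounds plus 3 SD, cut at about 0.9% in these data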;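 also: 0% = DMSO-only wells and 100% = 3 µM delta7-dafachronic acid wells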
# SMARCA2 activ: SMARCA2 function activation, primary screen. MG213 cells, MMTV-luciferase reporter, dexamethasone, overnight. activation, % at 9.1 µM. actives 1% (n = 370,000). AID 652017; in the data active = activation above about 7.8%;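 also: 0% = vehicle wells and 100% = reference activator wells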
# hgDAF-12 ag: hgDAF-12 agonism, primary luciferase screen; HEK293 GAL4-hgDAF12 UAS-luciferase reporter, agonist luminescence; normalized to butyrate control; actives 1.8% (n = 370,000); activation, % at 6.8 µM;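 active = activation above a cutoff set at the mean of all screened compounds plus 3 SD, cut at about 10% in these data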;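 also: 0% = DMSO wells and 100% = sodium butyrate wells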
# DAX1 inh-2: NR0B1 (DAX1) inhibition; HEK293 Gal4-DAX1 luciferase reporter, luminescence; AID 504766; actives 0.99% (n = 340,000); P51843; inhibition, % at 6.75 µM;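 active = inhibition above the mean over all tested compounds plus 3 SD, cut at about 4.2% in these data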;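 also: 0% = DAX1-transfected cells with DMSO and 100% = empty-vector control cells with DMSO; inhibition shows as a rise in luminescence from relieved DAX1 repression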
# Target sequence (P51843 207-470 limits assumed): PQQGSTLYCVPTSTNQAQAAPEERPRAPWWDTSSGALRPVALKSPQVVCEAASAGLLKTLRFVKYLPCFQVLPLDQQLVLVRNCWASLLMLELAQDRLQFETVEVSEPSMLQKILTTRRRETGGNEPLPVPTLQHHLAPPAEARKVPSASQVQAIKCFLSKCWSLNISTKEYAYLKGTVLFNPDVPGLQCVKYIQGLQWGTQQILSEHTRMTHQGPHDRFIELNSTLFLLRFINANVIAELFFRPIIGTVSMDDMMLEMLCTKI
# DAX1 inh confirm: confirmation of human DAX1 (NR0B1) inhibitors | inhibition, % at 6.8 µM | shares compounds with DAX1 inh-1 | AID 652134 | HEK293T StAR-promoter luciferase reporter, SF-1/DAX-1 repression | actives 87% (n = 2,400);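 active = inhibition above the average of every tested compound plus 3 SD, cut at about 3.8% in these data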;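 also: 0% = DAX-1 cells with DMSO and 100% = no DAX-1 control cells with DMSO; active compounds raise luminescence by relieving repression of the StAR reporter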
# Target sequence (P51843 whole entry, looked up): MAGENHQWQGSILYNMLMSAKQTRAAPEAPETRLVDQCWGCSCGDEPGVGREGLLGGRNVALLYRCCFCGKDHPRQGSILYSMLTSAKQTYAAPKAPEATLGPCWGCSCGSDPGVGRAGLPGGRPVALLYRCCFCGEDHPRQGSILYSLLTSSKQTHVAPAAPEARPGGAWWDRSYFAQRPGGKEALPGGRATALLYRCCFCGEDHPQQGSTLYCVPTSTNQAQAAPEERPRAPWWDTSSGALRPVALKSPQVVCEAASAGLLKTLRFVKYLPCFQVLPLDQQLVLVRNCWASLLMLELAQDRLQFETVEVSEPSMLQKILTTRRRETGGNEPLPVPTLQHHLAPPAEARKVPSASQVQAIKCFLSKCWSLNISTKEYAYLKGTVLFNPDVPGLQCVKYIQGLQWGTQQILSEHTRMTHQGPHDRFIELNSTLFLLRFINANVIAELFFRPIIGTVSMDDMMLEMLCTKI
# SF1 AF2mut Luc: nonselective inhibitor or artifact in SF-1 mutant DAX1 counter-screen | HEK293 StAR-luciferase, SF-1 AF2 mutant, luminescence | AID 652136 | shares compounds with DAX1 inh-1 | inhibition, % at 6.8 µM | actives 78% (n = 2,400);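 active = inhibition above the mean of all tested compounds plus 3 SD, cut at about 3% in these data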;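 also: 0% = DAX-1 transfected cells with DMSO and 100% = cells without DAX-1 with DMSO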
# Numbers without * were called inactive; . = no result shown. Most compounds without a hit are left out; they make up all but 4.8% or so of the library.
SMILES,DAX1 inh-1,hcDAF-12 act,ssDAF12 agonist,SMARCA2 activ,hgDAF-12 ag,DAX1 inh-2,DAX1 inh confirm,SF1 AF2mut Luc
Cc1cccnc1NC(=O)Nc1ccccc1,1.1,1.9,-0.5,2.3,4.8,3.6,.,.
C=CCN1C(=O)[C@H](CC(=O)NCCCOCCCC)[C@@]2(C(=O)OCC)CCCC=C12,-0.1,-1.6,-1.0,-1.9,-1.6,.,.,.
Cc1ccc2c(c1)-c1c(cnn1CC(=O)NCCc1cccc(F)c1)CO2,-0.8,-1.9,-1.1,-6.1,-2.2,.,.,.
COC(=O)C1=C(C)N(Cc2ccc(Br)cc2)C(=S)NC1c1cccc(OC)c1 (configuration not stated),-1.5,-1.5,-1.6,-3.3,0.5,.,.,.
CSc1ccccc1OCc1cc(C(=O)N2CCCC(C)C2)no1 (configuration not stated),6.5*,3.7,0.1,1.8,12.0*,1.7,8.3*,4.0*
COc1ccc(C(=O)CC(=O)c2ccc(OC)cc2)cc1,-0.1,-0.9,-1.4,-1.4,0.5,1.9,.,.
Clc1ccc(-c2ccn[nH]2)cc1,0.4,-0.2,-0.8,-2.5,4.7,1.2,.,.
CC(/C=N/NC(=O)c1ccccc1F)=C\c1ccccc1,9.2*,4.5,-0.5,3.4,12.2*,1.0,9.9*,4.2*
Cc1ccccc1NC(=O)c1nnn(-c2ccc3c(c2)OCCO3)c1N,1.3,1.4,-1.0,2.9,9.6,1.4,.,.
CCCCNC(=O)C[C@H]1C[C@@]2(C(=O)OC)C(=C[C@H](C(C)(C)C)O[C@@H]2C)N(Cc2ccc3c(c2)OCO3)C1=O,-0.9,0.1,-1.0,-3.2,-0.3,.,.,.
O=C(O)c1ccccc1NN=Cc1ccccc1,5.6*,3.4,0.0,7.8,9.9,4.5*,9.3*,5.9*
O=C(OCc1cn(Cc2ccccc2F)nn1)N1CCCC1,-0.3,-0.6,-0.4,-2.1,-1.3,.,.,.
COc1cc(C(=O)Cc2nc3ccccc3n2C)cc(OC)c1OC,0.2,1.6,0.1,-2.4,2.8,1.9,.,.
CCCn1cnc2cc(NCc3ccccn3)ccc21,5.0*,1.9,-0.5,5.5,9.8,2.0,3.8*,2.4
CCOc1ccc(N2CC(C(=O)Nc3cc(C)on3)CC2=O)cc1 (configuration not stated),0.3,-0.9,-1.4,6.8,3.5,1.1,.,.
CCOc1ccc(-n2c(SCC(=O)Nc3ccc4c(c3)OCCO4)nnc2-c2ccncc2)cc1,-2.0,-0.8,-1.9,-4.5,-4.6,.,.,.
CCC(=O)Nc1ccc(/C(C)=N\NC(=O)c2ccc(C)s2)cc1,1.0,0.7,-1.0,-0.6,8.2,0.6,.,.
Cc1ccc(-c2cc(-c3nnc(SCC(=O)Nc4ccc(OCc5ccccc5)cc4)n3N)[nH]n2)cc1,-1.6,-0.9,-1.1,2.7,3.9,.,.,.
CC(=O)c1sc(Nc2ccc(Oc3ccccc3)cc2)nc1C,9.2*,-0.5,-0.2,-2.5,8.8,.,3.9*,0.3
CCOC(=O)N1CCN(C(=O)c2cc(COc3c(F)cccc3F)on2)CC1,7.8*,3.1,0.8,3.4,11.5*,1.2,8.9*,5.7*
CN(C)CCCNC(=O)C[C@H]1C[C@H](C(=O)N2CCCCC2)[C@@]2(CCc3ccccc3)c3[nH]c4cc(-c5ccco5)ccc4c3CCN2C1=O,-0.2,-0.5,-0.3,-3.6,-1.5,-0.1,.,.
O=C1CCCc2nc(N3CCN(C(=O)c4ccco4)CC3)ncc21,5.7*,1.8,0.5,4.3,5.3,2.3,5.9*,3.4*
CN1c2ccc(-c3cccc(F)c3)cc2[C@H]2[C@H](CCN2S(=O)(=O)c2cccc(F)c2)[C@H]1CO,0.7,-0.8,-1.6,-3.7,-1.2,.,.,.
CN1CCN(c2ccc(NC(=O)c3ccc4ccccc4c3)cc2)CC1,8.2*,2.9,-0.5,-0.2,8.6,0.3,10.2*,0.2
COc1ccc(/C=C/C(=O)Nc2ccccc2C(=O)N2CCCC2)cc1,1.0,0.1,-1.6,0.0,0.0,0.1,.,.
SMILES,DAX1 inh-1,hcDAF-12 act,ssDAF12 agonist,SMARCA2 activ,hgDAF-12 ag,DAX1 inh-2,DAX1 inh confirm,SF1 AF2mut Luc
CN(C(=O)c1cc(COc2c(F)cccc2F)on1)C1CCOC1 (configuration not stated),5.1*,2.9,-1.1,2.7,5.2,0.8,-0.8,1.8
Fc1cccc(F)c1CSc1nc2ccccc2[nH]1,5.1*,4.5,0.5,2.4,11.8*,2.1,16.0*,7.8*
O=C(COc1ccc(Cl)cc1Cl)NC(=O)NC1CCCC1,5.0*,3.2,-0.5,6.8,12.3*,0.4,4.1*,1.0
NC(=Nc1cccc(F)c1)NC(=O)OCc1ccccc1,5.2*,-0.1,0.2,1.9,7.4,.,5.2*,3.6*
O=C(NN=C1CCC(=NNC(=O)c2ccccn2)CC1)c1ccccn1,5.7*,5.5,0.5,11.3*,16.9*,0.2,1.2,0.7
CCCC1CCC2(CCCN2CCOC(=O)Nc2ccccc2OC)CC1 (configuration not stated),.,-0.8,-1.7,.,0.1,.,.,.
O=C(N/N=C/c1ccc2c(c1)OCO2)c1ccccn1,4.7*,3.9,-0.1,5.6,9.9,-1.1,10.7*,2.1
O=C(NCCc1ccccn1)c1ccc2nc(Cc3ccccc3F)oc2c1,7.0*,1.0,0.1,1.3,8.5,2.1,6.9*,5.2*
CCN(CC)c1ccc(S(=O)(=O)N2CCOCC2)cc1NC(=O)COC(=O)c1cccnc1SC,5.3*,-0.3,-1.3,2.2,1.5,0.7,-0.7,-0.1
Cc1cc(C)cc(C(=O)Nc2ccc(N3CCCC3)cc2)c1,4.5*,3.0,0.0,0.6,12.4*,1.4,12.5*,5.8*
O=C(c1ccc(CS(=O)c2ccccc2Cl)o1)N1CCN(C2CCCCC2)CC1 (configuration not stated),6.9*,-0.7,-0.2,-3.4,-0.8,1.4,5.8*,-4.7
CCN1CCCCC(NC(=O)c2ccc(Cl)cc2Cl)C1=O (configuration not stated),-0.1,1.0,-0.6,-1.4,1.2,.,.,.
O=c1[nH]c(COc2ccc(Cl)cc2Cl)nc2ccccc12,5.2*,-0.3,-0.4,4.0,7.2,0.5,13.3*,6.8*
CCOc1ccc(/C=N/NC(=O)CC(=O)NCc2ccccc2)cc1,-0.1,-1.6,-0.6,-1.6,-1.2,-0.4,.,.
O=C(NCc1ccccc1)[C@H]1CCCN1C(=O)[C@H]1CCCN1C(=O)c1ccccc1C(F)(F)F,1.2,1.1,-0.6,-6.0,-0.6,.,.,.

# Screening results from PubChem.
